Test results taken from PubChem BioAssay (EPA / NIEHS).
Records with an inconclusive call do not appear. Calls of active or inactive are those of the source. The calls were made as follows, unless noted: active = hit-call score of the fitted dose curve at least 0.9, where 1 is the maximum; inactive = score below 0.9.

Tests used:
[1] = ACEA_ER_80hr: ACEA Biosciences xCELLigence Real-Time Cell Analysis on Estrogen Receptor Agonism for Proliferation (AID 2282667; active = hit-call score of the fitted dose curve at least 0.9, where 1 is the maximum); settings: T47D proliferation, impedance (xCELLigence), 80 h
How it was run: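 Impedance readout (RT-CES) of T47D proliferation at 80 h post-dose; gain of signal vs DMSO baseline. Compounds: 8 conc, 1:4 serial, top 100 uM final, ≤0.5% DMSO; biological duplicate.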

[2] = ATG_CRE_CIS: Attagene CIS-FACTORIAL HepG2 Assay for human cAMP Responsive Element (CRE) binding protein 3 (AID 2282926); settings: HepG2 CRE cis-reporter, Attagene multiplexed mRNA; actives raise or lower the signal
How it was run: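 Readout: fluorescently labelled reporter transcripts resolved by capillary electrophoresis after RT-PCR, taken 24 h post-dosing in transfected HepG2. Endogenous transcription factor activity drives each cis-element reporter; gain or loss of signal fitted relative to DMSO control.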

[3] = molecular target: CCAAT/enhancer-binding protein beta (Homo sapiens) (UniProt P17676); assay: ATG_C_EBP_CIS: Attagene CIS-FACTORIAL HepG2 Assay for human CCAAT/Enhancer Binding Protein (C/EBP) beta (AID 2282927); settings: HepG2 Attagene cis-factorial transcription factor reporter; actives raise or lower the signal
How it was run: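 Endogenous transcription factor activity in human liver HepG2 cells is inferred from induction of a CEBPB-linked reporter mRNA. Exposure lasts 24 h; activity is fitted in both directions relative to DMSO.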

[4] = ATG_CMV_CIS: Attagene CIS-FACTORIAL HepG2 Assay for human CMV (Internal Marker) (AID 2282928); settings: HepG2 CMV promoter reporter, transcription factor profiling; actives raise or lower the signal;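 also: endpoint acts as a background internal control marker rather than a target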
How it was run: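 Fluorescence intensity of RT-PCR-derived reporter fragments, resolved by capillary electrophoresis, gives the signal. HepG2 liver cells bearing transfected cis-element reporters were treated 24 h; activity in either direction was fit relative to DMSO-treated controls.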

[5] = ATG_DR4_LXR_CIS: Attagene CIS-FACTORIAL HepG2 Assay for human Liver X Receptor (LXR), DR4 submotif (AID 2282929); settings: HepG2 Attagene DR4 cis-reporter, mRNA transcription; actives raise or lower the signal
How it was run: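 Measures endogenous transcription factor activity via a DR4-driven reporter transcript in human HepG2 cells. Compounds incubated 24 h; mRNA quantified by RT-PCR and capillary electrophoresis, analysed as gain or loss of signal versus DMSO.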

[6] = molecular target: Aryl hydrocarbon receptor (Homo sapiens) (UniProt P35869); assay: ATG_Ahr_CIS: Attagene CIS-FACTORIAL HepG2 Assay for human Aryl Hydrocarbon Receptor (Ahr) (AID 2282930); settings: HepG2 AhR cis-factorial reporter transcription; actives raise or lower the signal
How it was run: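 Transient MRTU transfection of HepG2 → 24 h compound exposure → total RNA, oligo(dT) RT → PCR, 6-FAM extension, HpaI cut → CE fluorescence. DMSO = baseline; bidirectional curve fit.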

[7] = ATG_AP_2_CIS: Attagene CIS-FACTORIAL HepG2 Assay for human Activator Protein 2 (AP-2) (AID 2282932); settings: HepG2 AP-2 cis-reporter, Attagene transcription factor profiling; actives raise or lower the signal
How it was run: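 Transiently transfected HepG2 cells are exposed to chemical for 24 h. Reporter transcripts are then measured as fluorescence following RT-PCR and capillary separation, and gain- or loss-of-signal is fitted relative to DMSO.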

[8] = ATG_BRE_CIS: Attagene CIS-FACTORIAL HepG2 Assay for human Bone Morphogenetic Protein (BMP) Response Element (BRE) (AID 2282933); settings: HepG2 BMP response element reporter, Attagene transcription factor profiling; actives raise or lower the signal
How it was run: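 Endogenous transcription factor activity at a BMP response element was monitored in transfected HepG2 cells 24 h after dosing. Fluorescent RT-PCR products were resolved by capillary electrophoresis, and activity was fitted in both directions versus DMSO.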

[9] = molecular target: Retinoic acid receptor alpha (Homo sapiens) (UniProt P10276); assay: ATG_DR5_RAR_CIS: Attagene CIS-FACTORIAL HepG2 Assay for human Retinoic Acid Receptor Alpha (RARE), DR5 submotif (AID 2282934); settings: HepG2 Attagene cis-factorial RARE DR5 reporter, mRNA; actives raise or lower the signal;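 as to AC50: reporter responds to endogenous RAR alpha beta and gamma in HepG2 not RARA alone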
How it was run: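 Transient MRTU transfection of HepG2; 24 h compound treatment; TriZol RNA, oligo(dT) RT, PCR, FAM labelling, capillary electrophoresis. Bidirectional fit vs DMSO. Endogenous TF activity at DR5 RARE.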

[10] = molecular target: Transcription factor E2F1 (Homo sapiens) (UniProt Q01094); assay: ATG_E2F_CIS: Attagene CIS-FACTORIAL HepG2 Assay for human E2F Transcription Factor 1 (AID 2282935); settings: HepG2 Attagene cis-reporter, E2F reporter RNA transcripts; actives raise or lower the signal
How it was run: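 Fluorescent RT-PCR products, digested with HpaI for 2 h at 37 C, are separated by capillary electrophoresis. Source RNA comes from transfected HepG2 cultures treated for 24 h.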

[11] = ATG_E_Box_CIS: Attagene CIS-FACTORIAL HepG2 Assay for human Enhancer Box (E-box) (AID 2282936); settings: HepG2 E-box cis-reporter transcription, actives raise or lower the signal
How it was run: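 Fluorescent reporter fragments separated by capillary electrophoresis gave the signal; mRNA came from HepG2 cells transfected with cis-element reporters and treated 24 h. Curves fitted bidirectionally relative to DMSO controls.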

[12] = ATG_EGR_CIS: Attagene CIS-FACTORIAL HepG2 Assay for human Early Growth Response 1 (EGR1) (AID 2282938); settings: HepG2 Attagene CIS-FACTORIAL EGR reporter mRNA; actives raise or lower the signal
How it was run: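 Cell-based multiplex transcription assay: HepG2 carrying transfected cis-element reporter units, 24 h chemical treatment. Fluorescence from capillary electrophoresis of RT-PCR products gives mRNA levels; fitting is bidirectional relative to DMSO.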

[13] = ATG_M_19_CIS: Attagene CIS-FACTORIAL HepG2 Assay for M19 Transcription Factor (Internal Marker) (AID 2282939); settings: HepG2 Attagene CIS-FACTORIAL M19 internal marker reporter; actives raise or lower the signal
How it was run: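 Background-control endpoint from a multiplexed HepG2 reporter panel. Cells carrying cis-regulated reporter constructs are treated 24 h, then reporter transcripts are amplified, fluorescently labelled and sized by capillary electrophoresis. DMSO defines baseline.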

[14] = ATG_ERE_CIS: Attagene CIS-FACTORIAL HepG2 Assay for Estrogen Response Element (ERE) (AID 2282940); settings: HepG2 ERE cis-reporter, Attagene RNA transcript; actives raise or lower the signal
How it was run: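 Cells used were human hepatoma HepG2, transfected with multiple reporter transcription units under cis-regulatory promoters. Reporter mRNA, read 24 h post-dosing via fluorescent RT-PCR products on capillary electrophoresis, was fitted bidirectionally relative to DMSO.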

[15] = ATG_Ets_CIS: Attagene CIS-FACTORIAL HepG2 Assay for human Erythroblast Transformation Specific (ETS) (AID 2282941); settings: HepG2 ETS cis-reporter transcription, actives raise or lower the signal
How it was run: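 Multiplexed reporter transcript profiling: HepG2, 24 h treatment, total RNA to cDNA, PCR, 6-FAM labelling, HpaI cut, capillary electrophoresis. Gain- or loss-of-signal fitted against DMSO.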

[16] = molecular target: Hepatocyte nuclear factor 3-beta (Homo sapiens) (UniProt Q9Y261); assay: ATG_FoxA2_CIS: Attagene CIS-FACTORIAL HepG2 Assay for human Forkhead box A2 (FOXA2) (AID 2282942); settings: HepG2 cis-reporter transcription factor activity, 24 h; actives raise or lower the signal
How it was run: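 In transiently transfected human HepG2 cells, promoter-driven reporter mRNA levels after 24 h chemical exposure are determined via RT-PCR with capillary electrophoresis. DMSO serves as baseline for bidirectional fitting.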

[17] = ATG_FoxO_CIS: Attagene CIS-FACTORIAL HepG2 Assay for human Forkhead box O (FoxO) (AID 2282943); settings: HepG2 Attagene cis-reporter, FoxO element, mRNA; actives raise or lower the signal
How it was run: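 HepG2, transient MRTU transfection (cis element, endogenous TFs). Dose 24 h. TriZol RNA → oligo(dT) RT → PCR → 6-FAM primer extension → HpaI cut → CE. Gain/loss vs DMSO.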

[18] = ATG_GATA_CIS: Attagene CIS-FACTORIAL HepG2 Assay for human GATA Binding Protein (AID 2282944); settings: HepG2 GATA cis-element reporter, Attagene multiplex mRNA; actives raise or lower the signal
How it was run: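 Endogenous transcription factor activity was captured through cis-promoter-driven reporters in transfected HepG2 cells. After 24 h exposure, reporter transcripts were quantified by RT-PCR with fluorescent capillary electrophoresis, and responses fitted both directions against DMSO.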

[19] = ATG_AP_1_CIS: Attagene CIS-FACTORIAL HepG2 Assay for human Activator Protein 1 (AP-1) (AID 2282931); settings: HepG2 Attagene cis-factorial AP-1 reporter mRNA; actives raise or lower the signal
How it was run: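 Bidirectional concentration-response fitting against DMSO controls. Underlying signal: reporter mRNA from cis-promoter constructs in transiently transfected HepG2, measured after 24 h by RT-PCR and capillary electrophoresis.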

[20] = ATG_M_61_CIS: Attagene CIS-FACTORIAL HepG2 Assay for M61 Transcription Factor (Internal Marker) (AID 2282937); settings: HepG2 Attagene CIS-FACTORIAL M61 internal marker reporter; actives raise or lower the signal
How it was run: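 Fluorescence from labelled cDNA fragments, separated by capillary electrophoresis, quantifies reporter induction. HepG2 cells bearing transiently transfected cis-promoter MRTUs were incubated with test chemical for 24 h; DMSO defined baseline for gain/loss fitting.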

CCAAT/enhancer-binding protein beta (Homo sapiens), sequence (P17676 whole entry, looked up): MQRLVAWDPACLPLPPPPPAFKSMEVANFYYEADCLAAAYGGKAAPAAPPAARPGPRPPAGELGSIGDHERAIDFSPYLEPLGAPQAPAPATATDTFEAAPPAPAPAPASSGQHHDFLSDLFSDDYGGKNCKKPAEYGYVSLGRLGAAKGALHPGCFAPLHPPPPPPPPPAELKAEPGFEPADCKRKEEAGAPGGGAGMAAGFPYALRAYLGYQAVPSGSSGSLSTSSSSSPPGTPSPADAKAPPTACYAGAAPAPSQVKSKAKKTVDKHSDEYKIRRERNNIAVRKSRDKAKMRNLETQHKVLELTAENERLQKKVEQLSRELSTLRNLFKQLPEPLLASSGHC
Transcription factor E2F1 (Homo sapiens), sequence (Q01094 whole entry, looked up): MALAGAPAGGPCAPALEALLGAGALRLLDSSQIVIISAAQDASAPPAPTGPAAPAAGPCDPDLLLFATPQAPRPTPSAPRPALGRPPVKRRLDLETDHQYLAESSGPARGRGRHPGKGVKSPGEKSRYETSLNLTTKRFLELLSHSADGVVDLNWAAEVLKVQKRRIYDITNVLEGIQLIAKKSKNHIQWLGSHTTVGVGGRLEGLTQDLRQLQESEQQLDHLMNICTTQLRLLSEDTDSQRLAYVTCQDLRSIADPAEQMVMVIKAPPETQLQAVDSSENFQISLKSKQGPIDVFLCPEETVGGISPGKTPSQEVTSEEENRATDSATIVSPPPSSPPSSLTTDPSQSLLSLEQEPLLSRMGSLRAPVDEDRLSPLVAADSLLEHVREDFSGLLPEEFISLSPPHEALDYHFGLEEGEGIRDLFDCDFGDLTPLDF
Retinoic acid receptor alpha (Homo sapiens), sequence (P10276 whole entry, looked up): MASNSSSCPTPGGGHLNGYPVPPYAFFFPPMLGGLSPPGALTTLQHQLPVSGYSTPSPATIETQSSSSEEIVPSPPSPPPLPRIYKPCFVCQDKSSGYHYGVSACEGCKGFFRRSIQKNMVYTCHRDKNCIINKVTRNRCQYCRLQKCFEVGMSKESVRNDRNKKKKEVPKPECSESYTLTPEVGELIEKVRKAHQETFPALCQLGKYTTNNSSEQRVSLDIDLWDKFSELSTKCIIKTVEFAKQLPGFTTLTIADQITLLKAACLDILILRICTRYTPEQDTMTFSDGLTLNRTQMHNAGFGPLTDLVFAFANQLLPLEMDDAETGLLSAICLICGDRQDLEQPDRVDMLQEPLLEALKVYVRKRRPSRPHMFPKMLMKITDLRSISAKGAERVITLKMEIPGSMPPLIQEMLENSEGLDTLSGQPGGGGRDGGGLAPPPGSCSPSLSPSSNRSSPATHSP
Hepatocyte nuclear factor 3-beta (Homo sapiens), sequence (Q9Y261 whole entry, looked up): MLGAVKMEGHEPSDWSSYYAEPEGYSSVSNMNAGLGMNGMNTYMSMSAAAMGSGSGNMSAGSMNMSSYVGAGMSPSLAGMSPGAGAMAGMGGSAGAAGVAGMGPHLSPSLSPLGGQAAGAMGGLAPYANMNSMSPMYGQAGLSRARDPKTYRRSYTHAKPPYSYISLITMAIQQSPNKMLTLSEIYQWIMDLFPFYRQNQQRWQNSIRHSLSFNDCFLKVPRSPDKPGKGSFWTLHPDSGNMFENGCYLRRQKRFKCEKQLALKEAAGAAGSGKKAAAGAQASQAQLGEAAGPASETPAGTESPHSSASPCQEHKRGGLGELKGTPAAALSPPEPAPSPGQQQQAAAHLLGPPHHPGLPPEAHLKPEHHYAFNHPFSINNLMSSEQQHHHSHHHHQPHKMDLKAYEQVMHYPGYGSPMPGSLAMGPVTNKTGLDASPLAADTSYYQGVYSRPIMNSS
Aryl hydrocarbon receptor (Homo sapiens), sequence (P35869 whole entry, looked up): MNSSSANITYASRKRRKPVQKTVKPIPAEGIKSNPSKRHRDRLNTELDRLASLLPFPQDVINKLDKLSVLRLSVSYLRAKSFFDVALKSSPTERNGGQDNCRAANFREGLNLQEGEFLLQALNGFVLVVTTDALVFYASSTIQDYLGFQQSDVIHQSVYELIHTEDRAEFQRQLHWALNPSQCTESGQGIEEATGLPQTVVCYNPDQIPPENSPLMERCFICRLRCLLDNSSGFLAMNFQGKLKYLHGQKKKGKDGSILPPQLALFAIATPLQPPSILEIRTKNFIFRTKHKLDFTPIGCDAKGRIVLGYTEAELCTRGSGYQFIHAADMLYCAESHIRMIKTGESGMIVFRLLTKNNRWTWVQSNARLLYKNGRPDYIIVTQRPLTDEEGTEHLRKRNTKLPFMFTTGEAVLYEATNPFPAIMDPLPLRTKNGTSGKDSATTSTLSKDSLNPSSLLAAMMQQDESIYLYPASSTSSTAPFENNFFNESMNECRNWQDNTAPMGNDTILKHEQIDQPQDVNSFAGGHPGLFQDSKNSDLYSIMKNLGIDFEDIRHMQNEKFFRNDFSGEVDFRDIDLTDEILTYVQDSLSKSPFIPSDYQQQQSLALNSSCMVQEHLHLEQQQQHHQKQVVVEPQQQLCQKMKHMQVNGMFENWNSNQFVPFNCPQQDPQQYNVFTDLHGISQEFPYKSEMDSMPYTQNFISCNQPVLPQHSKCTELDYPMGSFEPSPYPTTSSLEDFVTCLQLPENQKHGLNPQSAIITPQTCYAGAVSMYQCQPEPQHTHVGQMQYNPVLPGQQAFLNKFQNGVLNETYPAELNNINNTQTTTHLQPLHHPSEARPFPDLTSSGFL

C=C(C)C1CC=C(C)C(OC(C)=O)C1 (stereo not given)
outcome [1]: inactive
outcome [2]: inactive
outcome [3]: inactive
outcome [4]: inactive
outcome [5]: inactive
outcome [6]: inactive
outcome [7]: inactive
outcome [8]: inactive
outcome [9]: inactive
outcome [10]: inactive
outcome [11]: inactive
outcome [12]: inactive
outcome [13]: inactive
outcome [14]: inactive
outcome [15]: inactive
outcome [16]: inactive
outcome [17]: inactive
outcome [18]: inactive

CC(C)=NNC(N)=S
outcome [1]: inactive
outcome [2]: inactive
outcome [3]: inactive
outcome [4]: inactive
outcome [5]: inactive
outcome [19]: inactive
outcome [7]: inactive
outcome [8]: inactive
outcome [10]: inactive
outcome [11]: inactive
outcome [20]: inactive
outcome [12]: inactive
outcome [13]: inactive
outcome [14]: inactive
outcome [15]: inactive
outcome [16]: inactive
outcome [17]: inactive
outcome [18]: inactive

CC(C)C(=O)OCCOc1ccccc1
outcome [1]: inactive
outcome [2]: inactive
outcome [3]: inactive
outcome [4]: inactive
outcome [5]: inactive
outcome [6]: inactive
outcome [7]: inactive
outcome [9]: inactive
outcome [10]: inactive
outcome [11]: inactive
outcome [20]: inactive
outcome [12]: inactive
outcome [13]: inactive
outcome [14]: inactive
outcome [15]: inactive
outcome [16]: inactive
outcome [17]: inactive
outcome [18]: inactive

CCNc1nc(NC(C)(C)C)nc(OC)n1
outcome [1]: inactive
outcome [2]: inactive
outcome [3]: inactive
outcome [4]: inactive
outcome [5]: inactive
outcome [19]: inactive
outcome [7]: inactive
outcome [8]: inactive
outcome [9]: inactive
outcome [10]: inactive
outcome [20]: inactive
outcome [12]: inactive
outcome [13]: inactive
outcome [14]: inactive
outcome [15]: inactive
outcome [16]: inactive
outcome [17]: inactive
outcome [18]: inactive

CCC(C)N (stereo not given)
outcome [1]: inactive
outcome [2]: inactive
outcome [3]: inactive
outcome [4]: inactive
outcome [5]: inactive
outcome [19]: inactive
outcome [7]: inactive
outcome [8]: inactive
outcome [10]: inactive
outcome [11]: inactive
outcome [20]: inactive
outcome [12]: inactive
outcome [13]: inactive
outcome [14]: inactive
outcome [15]: inactive
outcome [16]: inactive
outcome [17]: inactive
outcome [18]: inactive

C=CC(=O)NCOCCCC
outcome [1]: inactive
outcome [2]: inactive
outcome [3]: inactive
outcome [4]: inactive
outcome [5]: inactive
outcome [6]: inactive
outcome [7]: inactive
outcome [8]: inactive
outcome [9]: inactive
outcome [10]: inactive
outcome [11]: inactive
outcome [20]: inactive
outcome [12]: inactive
outcome [13]: inactive
outcome [14]: inactive
outcome [15]: inactive
outcome [16]: inactive
outcome [18]: inactive

c1ccc(Nc2cccc3ccccc23)cc1
outcome [1]: inactive
AC50 [2]: 48.3 µM (active)
AC50 [3]: 45.7 µM (active)
AC50 [4]: 33.4 µM (active)
outcome [5]: inactive
AC50 [19]: 53.7 µM (active)
outcome [7]: inactive
AC50 [8]: 49.2 µM (active)
AC50 [9]: 33.4 µM (active)
AC50 [10]: 33.4 µM (active)
outcome [11]: inactive
outcome [20]: inactive
AC50 [12]: 46.8 µM (active)
AC50 [13]: 47.9 µM (active)
AC50 [14]: 2.06 µM (active)
AC50 [15]: 33.4 µM (active)
outcome [16]: inactive
AC50 [17]: 53.2 µM (active)
outcome [18]: inactive

O=C1c2ccccc2C(=O)c2cc(S(=O)(=O)O)ccc21
outcome [1]: inactive
outcome [2]: inactive
outcome [3]: inactive
outcome [4]: inactive
outcome [5]: inactive
outcome [6]: inactive
outcome [7]: inactive
outcome [8]: inactive
outcome [10]: inactive
outcome [11]: inactive
outcome [20]: inactive
outcome [12]: inactive
outcome [13]: inactive
outcome [14]: inactive
outcome [15]: inactive
outcome [16]: inactive
outcome [17]: inactive
outcome [18]: inactive
